Measurements reported in the supplement of paper PMC10498489.
Out of some 2,300 compounds screened, about 330 (14%) showed activity. These entries were drawn from the full list. A number with no mark means an inactive call.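 The calls were made as follows: active = median modified Z-score above 1.96; inactive = 1.96 or below.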

Each compound was assayed on HepG2 Srxn1-GFP reporter cells (+30 nM CDDO-Me) (assay: Srxn1-GFP intensity median modified Z-score relative to plate median; higher = stronger NRF2 / oxidative stress reporter activation, active = hit call of the paper). Conditions: 10 µM; exposure time: 24h.
Method in brief: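 Each value is the replicate median of a per-plate modified Z-score for GFP intensity in HepG2 Srxn1-GFP BAC reporter cells. The cells (20,000 per well, 96-well plates, three replicate plates) received compound at 10 μM together with an NRF2 activator at 30 nM for 24 h, in ≤0.1% DMSO. Cytoplasmic GFP was quantified per cell from confocal images of formaldehyde-fixed, Hoechst-stained cells, leaving out images with fewer than 100 cells, and scaling used 1.4826 × median absolute deviation.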

Compared with `Cc1c(C(=O)O)sc(S(=O)(=O)N2CCN(C(=O)CC3CCCC3)CC2)c1C(=O)O`, `C[C@]12CCC(=O)CC1=CCC1C2[C@@H](O)C[C@@]2(C)C1CC[C@]2(O)C(=O)COC(=O)CCC(=O)O` (stereo not given in full) [euspeclibcmpd152] is lower in “Srxn1-GFP intensity median modified Z-score” value: 0.344 for the first, -0.766 for the second.

Compared with `Nc1cc(-c2ccncc2)c[nH]c1=O` [euspeclibcmpd524], `COc1cc(=NS(=O)(=O)c2ccc(N)cc2)[nH]cn1` [euspeclibcmpd400] is lower in “Srxn1-GFP intensity median modified Z-score” value: -0.435 for the first, -0.55 for the second.

First: CC(=O)C(N)C(O)O (stereo not given) [euspeclibcmpd2348]
Second: NC(CSCSCC(N)C(=O)O)C(=O)O (stereo not given) [euspeclibcmpd1615]
The “Srxn1-GFP intensity median modified Z-score” value of the first is lower: -0.525 for the first, -0.0888 for the second.

Going from `CC(=O)C(N)C(O)O` (stereo not given) [euspeclibcmpd1109] to `COc1cc(O)c(C(C)=O)c(O)c1` [euspeclibcmpd1561], the “Srxn1-GFP intensity median modified Z-score” value rises from -0.112 to 1.48.

Compared with `CCOc1cc(CC(=O)N[C@@H](CC(C)C)c2ccccc2N2CCCCC2)ccc1C(=O)O` [euspeclibcmpd908], `Oc1cc2cc(CCN3CCN(c4nsc5ccccc45)CC3)c(Cl)cc2[nH]1` [euspeclibcmpd1992] is lower in “Srxn1-GFP intensity median modified Z-score” value: 0.187 for the first, -0.197 for the second.

First: CCn1cc(N(CC(C)C)S(=O)(=O)CCC2CCOCC2)cn1
Second: C[C@@H]1CCC2[C@](C)(CO)[C@@H](O)CC[C@]2(C)[C@@]12CC[C@@](CO)(CCO)O2 (stereo not given in full) [euspeclibcmpd1570]
The “Srxn1-GFP intensity median modified Z-score” value of the first is higher: 1.44 for the first, -0.216 for the second.

Going from `N=c1ccn2c(n1)O[C@@H]1[C@@H](O)[C@H](CO)O[C@@H]12` [euspeclibcmpd1164] to `CC1CCC2(C(=O)O)CCC3(C)C(=CCC4C5(C)CC(O)C(O)C(C)(CO)C5CCC43C)C2C1C` (stereo not given) [euspeclibcmpd1959], the “Srxn1-GFP intensity median modified Z-score” value falls from 0.441 to -0.237.

Compared with `O=C(O)CCC(=O)OC[C@@H](NC(=O)C(Cl)Cl)[C@H](O)c1ccc([N+](=O)[O-])cc1` [euspeclibcmpd2230], `CCCCCCOc1ccccc1C(N)=O` [euspeclibcmpd1139] is higher in “Srxn1-GFP intensity median modified Z-score” value: -0.0902 for the first, 0.59 for the second.

`N=C(N)c1ccc(N=NNc2ccc(C(=N)N)cc2)cc1` [euspeclibcmpd1093] was tested, and the “Srxn1-GFP intensity median modified Z-score” value was 0.338.

For `Cc1[nH]c(=O)c(C#N)cc1-c1ccncc1` [euspeclibcmpd1241], the “Srxn1-GFP intensity median modified Z-score” value was 2.87 (active).
With `N[C@@H](CC(=O)N1CCn2c(nnc2C(F)(F)F)C1)Cc1cc(F)c(F)cc1F` [euspeclibcmpd2166] the “Srxn1-GFP intensity median modified Z-score” value was 12.2 (active).
`N=C(N)c1ccc(OCCCCCOc2ccc(C(=N)N)cc2)cc1` [euspeclibcmpd1040] was tested, and the “Srxn1-GFP intensity median modified Z-score” value was 12.5 (active).
